HCMV inh – inhibitors of human cytomegalovirus; HFF cells, HCMV-luciferase reporter, 72 h; active compounds read low; activity change, negative = inhibition, % at 57.5 µM; 410,000 tested, 4.5% active; in the data active = activity change below about -60%; inconclusive = no clear call, values can overlap the other calls; inactive = above about -39%
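After 16 h attachment at 37C, HFF cells received test compound and HCMV-luciferase (1 PFU/cell); reporter luminescence read 72 h later, data normalized against buffer-only and known inhibitor Salinomycin.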
Pf growth 96h – P. falciparum growth inhibition at 96 hour, primary screen for plastid delayed-death inhibitors; Potency, µM (highest dose often 28.7 µM), usual class: inhibitors; 320,000 tested, 6.9% active; AID 504834; P. falciparum luciferase reporter growth, 96 h
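Erythrocytes infected with luciferase-expressing P. falciparum were dispensed at 2% hematocrit and 0.05% parasitemia (final), then incubated with compounds 96 hours at 37 C in 5% CO2. Luminescence after detection reagent addition reported growth.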
CHX counter – affects cycloheximide protein synthesis inhibition readout, counter-screen; cell reporter, cycloheximide protein synthesis inhibition counterscreen; max response, %; 300,000 tested, 12% active; in the data active = max response mostly above about 13%, no sharp cut-off; inactive = mostly below about 14%; note: read at 38.3 µM for the half of the compounds with a filed dose
Pf growth 48h – P. falciparum growth inhibition at 48 hours (one generation). Potency, µM (top dose mostly 28.7 µM), most hits filed as inhibitors. P. falciparum luciferase growth in erythrocytes, 48 h. 310,000 tested, 5.9% active
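Erythrocytes infected with P. falciparum carrying an integrated firefly luciferase reporter (2% hematocrit, 0.1% parasitemia final) were exposed to compounds in RPMI 1640 with 0.5% Albumax at 37 C, 5% CO2. Growth inhibition was scored as reduced luminescence.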
Shiga toxin inh – inhibitors of Shiga toxin in Vero cells. Vero cells, Shiga toxin protein synthesis inhibition reporter. inhibition, % at 38.7 µM. AID 2315. 290,000 tested, 9.2% active; in the data active = inhibition mostly above about 28%, no sharp cut-off; inactive = mostly below about 43%
Each line names hits and unclear results; the compound was inactive in the other large screens. Most compounds without a hit are left out; they make up all but 20% or so of the library. Unless noted, calls come from the whole dose curve; as a rule, active = well fitted inhibition curve with a large enough effect; inconclusive = small, poorly fitted or top-dose-only effect, or another doubt; inactive = no such curve, though single readings can be large or run the other way.

COC(=O)CSc1nnc(-c2sc3ccccc3c2Cl)o1	HCMV inh inconclusive, Pf growth 96h inconclusive
O=C(N1CCN(Cc2ccc3c(c2)OCO3)CC1)C(Cl)(Cl)Cl	Pf growth 96h inconclusive, CHX counter 17, Pf growth 48h inconclusive, Shiga toxin inh 67
CN(CCc1ccccc1)C(c1cc2ccccc2o1)c1nnnn1C(C)(C)C (centres undefined)	none (no result: Pf growth 96h, CHX counter, Pf growth 48h, Shiga toxin inh)
CCc1ccc(OCC(=O)Nc2c(C(=O)c3ccccc3)oc3ccccc23)cc1	none (no result: Pf growth 96h, CHX counter, Pf growth 48h, Shiga toxin inh)
CCC(C)n1ncn(-c2ccc(N3CCN(c4ccc(OCC5COC(Cn6cncn6)(c6ccc(Cl)cc6Cl)O5)cc4)CC3)cc2)c1=O (centres undefined)	HCMV inh -65.6, Pf growth 48h 3.38µM
O=C(CSCc1ccc(F)cc1)Nc1ccc(N2CCOCC2)cc1N1CCOCC1	Pf growth 96h 13µM, Pf growth 48h 5.9µM (no result: CHX counter, Shiga toxin inh)
CC(C)CN1CCN=C1N(C)C	none (no result: CHX counter, Shiga toxin inh)
O=C(O)c1cc([N+](=O)[O-])ccc1C(=O)Nc1cccc([N+](=O)[O-])c1	none
CC(C)(C)c1ccc(C(=O)N2CCN(S(=O)(=O)c3ccc(Br)s3)CC2)cc1	Pf growth 96h 10.4µM, Pf growth 48h 6.57µM (no result: CHX counter, Shiga toxin inh)
CC(NC(=O)COC(=O)CCc1ccc(S(=O)(=O)N2CCOCC2)cc1)C1CC2CCC1C2 (centres undefined)	CHX counter 36
Cc1cccc(N=Nc2ccc(O)c3ncccc23)c1	HCMV inh -102, Pf growth 96h inconclusive, CHX counter 46, Pf growth 48h 1.9µM, Shiga toxin inh active
Cc1ccc(Nc2nc(CSc3nnnn3-c3ccccc3)cs2)cc1	none
CCC(C)NC(=O)CC(c1ccccc1)c1cc(C)ccc1O (centres undefined)	Pf growth 48h inconclusive
CCCCc1ccc(C(=O)Nc2ccc3nc(N(CC)CC)cc(C)c3c2)cc1	HCMV inh -61 (no result: Pf growth 96h, CHX counter, Pf growth 48h, Shiga toxin inh)
COC(=O)COc1ccc(C2C(C(=O)OC)=C(C)NC3=C2C(=O)c2ccccc23)cc1OC (centres undefined)	HCMV inh -107.8 (no result: Pf growth 96h, CHX counter, Pf growth 48h, Shiga toxin inh)
Nc1nonc1-n1nnc(C(=O)N/N=C/c2c(F)cccc2Cl)c1-c1ccc2c(c1)OCO2	Pf growth 96h 6.6µM, Pf growth 48h 13µM
COc1ccc(N2C(=O)CC(Cc3ccccc3OC)C2=O)cc1 (centres undefined)	Pf growth 96h inconclusive
Cc1ccc(Cl)cc1N1CCN(C(=O)c2ccc(NC(=O)c3nsc4ccccc34)cc2)CC1	none (no result: Pf growth 96h, CHX counter, Pf growth 48h, Shiga toxin inh)
NC(=O)CSc1nnnn1-c1ccc2c(c1)OCCO2	none
Cc1ccc(S(=O)(=O)N2CCN(c3ccc(C(=O)N4CCOCC4)cc3[N+](=O)[O-])CC2)cc1	HCMV inh inconclusive, Pf growth 96h 10.4µM
Cc1ccsc1/C=C1/C(=O)NN(c2ccccc2)C1=O	CHX counter 40, Shiga toxin inh 82
Cc1cc(C)cc(-n2cc(C(=O)O)c(=O)cc2C)c1	HCMV inh -80
Cc1c(/C=C2\SC(=Nc3cccc(C(=O)O)c3)NC2=O)c2ccccc2n1C	none
CC1(C)Cc2c(sc3c2c(=N)n(Cc2ccco2)c(=O)n3Cc2ccccc2)CO1	Pf growth 48h 9.3µM
Cc1cc(C)cc(NC(=O)CCn2ccnc2)c1	none
CCOC(=O)C1CCN(S(=O)(=O)CCNC(=O)c2cccc(OC)c2)CC1	none (no result: CHX counter, Shiga toxin inh)
COc1cccc(N2C(=O)CSC23C(=O)N(CC(=O)NCc2ccc(C)cc2)c2ccccc23)c1 (centres undefined)	none (no result: Pf growth 96h, CHX counter, Pf growth 48h, Shiga toxin inh)
O=C(O)CS(=O)(=O)c1ccc(C(F)(F)F)cn1	Pf growth 96h inconclusive
FC(F)(F)c1cccc(NC(=S)N2CCN(c3cccc(C(F)(F)F)c3)CC2)c1	Pf growth 96h 5.9µM
O=C(CN1CCN(C(=O)c2ccco2)CC1)Nc1ccc(Cl)c(S(=O)(=O)N2CCOCC2)c1	Pf growth 48h 12µM
Cc1ccc(C)c(NC(=O)/C(C#N)=C/c2ccc[nH]2)c1	CHX counter 33.0
CCOc1ccccc1NC(=O)COC(=O)C1CC1	none
CCn1cc(/C=C(\NC(=O)c2ccc(OC)cc2)C(=O)N2CCOCC2)c2ccccc21	Pf growth 96h inconclusive, Pf growth 48h inconclusive
Cc1ccccc1CNC(=O)c1c(C)oc2c1C1=NCCN1C=N2	none (no result: Pf growth 96h, CHX counter, Pf growth 48h, Shiga toxin inh)
Cn1c(=O)c2c(Nc3ccc(F)cc3)cc(=O)n(-c3ccccc3)c2n(C)c1=O	Pf growth 96h inconclusive, Pf growth 48h 2.3µM
COc1ccc(NC(=O)C(=O)NCC(c2cccnc2)N2CCc3ccccc3C2)cc1 (centres undefined)	none (no result: Pf growth 96h, CHX counter, Pf growth 48h, Shiga toxin inh)
CCCc1ccc2oc(C(=O)N3CCCC3)c(C)c2c1	Pf growth 96h inconclusive, CHX counter 30 (no result: Shiga toxin inh)
COc1cc(C(=O)OCC(=O)N2CCCC2)cc2c1OCCO2	none (no result: CHX counter, Shiga toxin inh)
COC(=O)[C@@]1(Cc2ccc(F)cc2)[C@H]2c3cc(C(=O)N4CCCC4)n(CCc4c[nH]c5ccccc45)c3C[C@H]2CN1C(=O)c1ccccc1	none (no result: Pf growth 96h, CHX counter, Pf growth 48h, Shiga toxin inh)
CCC(=O)N(C)CCc1cc2c(c(OC)c1/C=N/Nc1ccc(C(=O)O)cc1)OCO2	CHX counter 35
CCCOc1ccc(F)cc1-c1cc(C(=O)Nc2cc(OC)ccc2OC)[nH]n1	HCMV inh -80 (no result: Pf growth 96h, CHX counter, Pf growth 48h, Shiga toxin inh)
CC1=C(C(=O)Nc2ccc(C)cc2C)C(c2ccccc2C)n2ncnc2N1 (centres undefined)	none (no result: Pf growth 96h, CHX counter, Pf growth 48h, Shiga toxin inh)
Cn1ncc2c(=S)[nH]c(=S)[nH]c21	none (no result: Pf growth 96h, CHX counter, Pf growth 48h, Shiga toxin inh)
O=C(CNC(=O)c1cccc(F)c1)OCC(=O)N1CCCCC1	CHX counter 35, Shiga toxin inh 51
Cc1ccc(NC(=O)CSc2ccc(-c3ccccn3)nn2)cc1F	Pf growth 96h inconclusive
CO[C@H]1OC2O[C@@]3(C)CC[C@H]4[C@H](C)CC[C@@H]([C@H]1C)[C@@]24OO3 (some centres undefined)	Pf growth 96h 0.0048µM, Pf growth 48h 0.0048µM (no result: HCMV inh, CHX counter, Shiga toxin inh)
O=C1CCCCN1CCc1c[nH]c2ccccc12	CHX counter 25, Shiga toxin inh active
CSc1nc2ccc(NC(=O)c3nn(C(C)C)c(=O)c4ccccc34)cc2s1	CHX counter 53, Shiga toxin inh 102
Cc1ccc(-n2c(SCC(=O)Nc3ccc4c5c(cccc35)CC4)nc(O)c(C)c2=O)cc1	none
Cc1ccc(C)c(NS(=O)(=O)c2ccc3[nH]c(=O)oc3c2)c1	none
Cc1nc2ccccc2n1C1CCN(CC(=O)NCc2ccc(F)cc2)CC1	Pf growth 96h 5.9µM, Pf growth 48h inconclusive
Cc1ccc(C)c(S(=O)(=O)c2nnn3c2nc(NC2CCCCC2)c2sccc23)c1	none (no result: Pf growth 96h, CHX counter, Pf growth 48h, Shiga toxin inh)
COc1cc2c(cc1OC)C(C)N(C(=S)Nc1ccccc1)CC2 (centres undefined)	none
CCCCOc1ccc(/C=c2\sc3ncnn3c2=O)cc1	Pf growth 96h 1.5µM
CCOC(=O)CSc1nc(-c2ccncc2)ccc1C#N	CHX counter 37, Shiga toxin inh 87

Screening results (PubChem)
